Measured values published in PubChem BioAssay AID493240 (Broad Institute, 2011).
Screen size: about 1,300 compounds; about 270 (21%) were called active. The rule behind the calls is not given here. Not all results are given here. Measured potencies and affinities stand elsewhere.

Assay: SK-MEL-5 parental cell viability loss, dose response, orthogonal assay for MITF inhibitor project, CellTiter-Glo, cherry-picked, set 3 (AID 493240)
Details: SK-MEL-5 viability, ATP luminescence (CellTiter-Glo), 24 h; series mostly up to 35 µM

Compound	outcome
Cc1ccc(-c2nc(-c3ccncc3)no2)cc1C	inactive
CCOc1ccc(NC(=O)c2ccc3snnc3c2)cc1	inactive
Nc1ccccc1SC1CC(=O)N(c2ccc3c(c2)OCCO3)C1=O (stereo not drawn)	inactive
O=C(O)c1ccc(C(=O)Nc2ccc(F)cc2)cc1	inactive
O=C(Nc1ccc([N+](=O)[O-])cc1)c1ccccc1	inactive
COc1ccc2c(C)nc(Nc3nc(-c4ccccc4)cc(=O)[nH]3)nc2c1	inactive
O=C(Cn1cc(/C=C\[N+](=O)[O-])c2ccccc21)Nc1ccccc1	inactive
Oc1cc(NCc2cccnc2)ccc1-c1nc2ccccc2o1	inactive
NCCN1C(=O)S/C(=C\c2ccc3c(c2)OCO3)C1=O	inactive
O=C(COC(=O)C1=COCCO1)Nc1c(F)cccc1F	inactive
N=c1n(CC(=O)c2ccc([N+](=O)[O-])cc2)c2ccccc2n1Cc1ccccc1	inactive
Cc1ccccc1Cn1c(=N)n(CC(=O)c2ccc([N+](=O)[O-])cc2)c2ccccc21	inactive
N=c1n(CC(=O)c2ccc([N+](=O)[O-])cc2)c2ccccc2n1Cc1ccccc1Cl	inactive
O=C(C[n+]1cccc2ccccc21)c1ccc([N+](=O)[O-])cc1	inactive
CC(NC(=O)C12CC3CC(CC(C3)C1)C2)C(=O)NN=Cc1ccc([N+](=O)[O-])o1 (stereo not drawn)	inactive
Cc1ccc(-n2nnnc2Sc2nc([N+](=O)[O-])nn2C)c(C)c1	inactive
O=C(O)c1cccc(COc2ccccc2Cl)c1	inactive
COc1ccc(O)c(/C=N/NC(=O)c2ccc(CSc3nc(C)cc(C)n3)cc2)c1	inactive
O=C(COc1ccc2c(c1)CCC2)N1CCc2ccccc21	inactive
O=S(=O)(c1ccc(F)cc1)c1snnc1-c1ccccc1	inactive
CCOc1ccc2nc(C)cc(Nc3cccc([N+](=O)[O-])c3)c2c1	inactive
COC(=O)c1ccc(Nc2cc(C)nc3ccc(C)cc23)cc1	inactive
COc1ccc(NC(=O)CCC(=O)N/N=C/c2ccc([N+](=O)[O-])s2)cc1	inactive

Compound	outcome
COc1ccc(NC(C)C(=O)N/N=C/c2ccc([N+](=O)[O-])s2)cc1 (stereo not drawn)	inactive
O=[N+]([O-])c1c(NCCCO)cc(Sc2ccc(Cl)cc2)c2nonc12	inactive
O=C(NCc1ccccc1)C(=O)Nc1cccc(C(=O)O)c1	inactive
O=C(c1cc2ccccc2oc1=O)N(Cc1ccccc1)C1CCS(=O)(=O)C1 (stereo not drawn)	inactive
CC(=O)NC1=C(N(C)C2CCS(=O)(=O)C2)C(=O)c2ccccc2C1=O (stereo not drawn)	inactive
O=C(NC1CCCCC1)C(c1cccnc1)N(C(=O)CCl)c1ccc(F)cc1 (stereo not drawn)	inactive
O=C(NC1CCCCC1)C(c1cccnc1)N(C(=O)CCl)c1cccc(Cl)c1 (stereo not drawn)	inactive
CCC(=O)NC(c1ccccc1OC)c1ccc2cccnc2c1O (stereo not drawn)	inactive
Cc1ccc(C(=O)c2no[n+]([O-])c2C(=O)c2ccc(C)cc2)cc1	inactive
Cc1ccc(NC(=O)C2CCN(S(=O)(=O)c3c(C)noc3/C=C/c3ccco3)CC2)nc1	inactive
Cc1[nH]nc(Nc2ccc(Br)cc2)c1[N+](=O)[O-]	inactive
CC(C)(C)c1ccc(-c2noc(CCC(=O)NCC3CCCO3)n2)cc1 (stereo not drawn)	inactive
Oc1ccccc1/C=N/Nc1cccc2cccnc12	inactive
O=C(N/N=C/c1cc(Br)ccc1O)c1ccncc1	inactive
Cn1cccc1-c1cc(C(=O)N/N=C/c2cc(Br)ccc2O)[nH]n1	inactive
O=C(CCCCC(=O)NN=Cc1ccccc1O)NN=Cc1ccccc1O	inactive
COc1ccc(C(=O)NCCSc2ccccc2C)cc1	inactive
CCOc1ccc(NC(=O)c2ccccn2)cc1	inactive
CC(C)N=C(NS(=O)(=O)c1ccccc1)C(Cl)(Cl)Cl	inactive
O=C(Cn1cnc2ccccc2c1=O)Nc1ccc2c(c1)OCCO2	inactive
Cc1nn(C)cc1/C=C/C(=O)c1cccs1	inactive
Cc1ccn2c(Nc3ccccc3)c(-c3ccccn3)nc2c1	inactive
O=[N+]([O-])c1cc(C(F)(F)F)ccc1NCCc1ccccn1	inactive

Compound	outcome
COc1ccc(COC(=O)c2n[nH]c3ccccc23)cc1F	inactive
Cc1cc(Br)ccc1OCc1nc(-c2cccnc2)no1	inactive
O=C(NC1CCCCCC1)c1cc2ccccc2oc1=O	inactive
CCOC(=O)c1cc([N+](=O)[O-])c([N+](=O)[O-])cc1NC(C)=O	inactive
N/C(CS(=O)(=O)c1ccccn1)=N\OC(=O)c1ccccc1Cl	inactive
N/C(=N\OC(=O)c1ccccc1)c1ccccn1	inactive
O=C(Nc1ccc2c(c1)OCCO2)c1ccoc1	inactive
COc1ccccc1NC(=O)c1cnc(SCC(=O)NCC2CCCO2)n(C)c1=O (stereo not drawn)	inactive
COc1ccc(Cn2c(-c3ccc(C)cc3)c[n+]3ccccc23)cc1	inactive
COc1ccc2oc(=O)c(C(=O)Nc3ccccc3C)cc2c1	inactive
CCC[n+]1c(C)sc2c3c(ccc21)CCCC3	inactive
O=C(Nc1ccccc1)C1Cc2ccccc2CN1C(=O)c1ccco1 (stereo not drawn)	inactive
Cc1ccc(OCCNCc2ccccc2)c(C)c1	inactive
Cc1cc(Cl)ccc1NC(=O)c1ccc2c(c1)OCO2	inactive
CN(C)c1ccc(/C=C(\C#N)c2ccccn2)cc1	inactive
O=C1NC2c3c(I)sc(I)c3C(=O)C2O1 (stereo not drawn)	inactive
C/C(=N\Nc1cc(N2CCOCC2)ncn1)c1ccccc1	inactive
O=C(Nc1ccccc1N1CCN(C(=O)c2ccccc2)CC1)c1ccc([N+](=O)[O-])o1	inactive
COc1ccccc1N1CCN(/N=C/c2cccc(Cl)c2)CC1	inactive
O=C(CS(=O)c1ccc(C(F)(F)F)cc1[N+](=O)[O-])Oc1ccccc1 (stereo not drawn)	inactive
O=C(/C=C\c1ccccc1)NCC(=O)N/N=C/c1ccc(O)cc1O	inactive
CCOC(=O)/C=c1/s/c(=C/c2ccc3cc(OC)ccc3c2)c(=O)n1CC(=O)NCC1CCCO1 (stereo not drawn)	inactive
CC(C)(C)C(=O)/C(=C/c1ccncc1)n1cncn1	inactive

Compound	outcome
c1ccc(OCc2nn3c(-c4ccccn4)nnc3s2)cc1	inactive
O=C(N/N=C/c1ccccc1Cl)c1n[nH]c2c1CCCC2	inactive
N#Cc1cnn2cc(CCN3CCOCC3)c(-c3ccc(F)cc3)nc12	inactive
CCCCC(=O)N/C(N)=N/c1nc2ccccc2o1	inactive
C=CCn1cccc(C(=O)Nc2ccc(C)c(Cl)c2)c1=O	inactive
N#C/C(C(=O)c1ccccc1)=C1/CCCCCN1	inactive
Cc1ccc2cc(NC(=O)Cc3ccccc3)ccc2n1	inactive
CCN1CCN(CCCNC(=O)c2ccc3c(Cl)c4c(nc3c2)CCCC4)CC1	inactive
Cc1cccc(/C=C2/Sc3ccc(C(=O)NCCN4CCCC4)cc3NC2=O)c1	inactive
COc1cccc(/C=C2/Sc3ccc(C(=O)NCCN4CCCC4)cc3NC2=O)c1	inactive
COc1ccc(/C=C2\Sc3ccc(C(=O)NCCN4CCCCCC4)cc3N(C)C2=O)cc1	inactive
CCN1CCCC1CNC(=O)c1ccc2c(c1)NC(=O)/C(=C\c1ccc(OC)c(OC)c1)S2 (stereo not drawn)	inactive
CC1(C)CC(=O)c2cnc(N3CCc4ccccc43)nc2C1	inactive
CC1=C/C(=N\NC(=S)Nc2cccnc2)CC(C)(C)C1	inactive
CC(C)(C)NC(=O)CCN(/N=C/c1ccc([N+](=O)[O-])o1)C1=NS(=O)(=O)c2ccccc21	inactive
O=C1CCC2S/C(=C/Nc3ccc(C(F)(F)F)cc3)C(=O)N12 (stereo not drawn)	inactive
Nc1nc2n[nH]nc2c(=O)[nH]1	inactive
CN1CCN(c2ccc(NC(=S)NC(=O)c3cccc4ccccc34)cc2)CC1	inactive
CCOc1ccc(-n2c(O)c(/C=N/Nc3nc(C)cc(C)n3)c3ccccc3c2=O)cc1	inactive
O=C1N=C(N2CCOCC2)S/C1=C\C=C/c1ccccc1	inactive
O=C(c1ccc(F)cc1)N1CCC(c2ccccc2)C1 (stereo not drawn)	inactive
COc1ccc2c(c1OC)C(=O)N(c1ccc(C)cc1)C2	inactive
Cc1cnc(NC(=O)c2nn(C)cc2[N+](=O)[O-])s1	inactive

Compound	outcome
Cn1cc([N+](=O)[O-])c(C(=O)Nc2cc(Oc3ccccc3)cc([N+](=O)[O-])c2)n1	inactive
Cc1ccc(-n2nnnc2CNC(=O)c2ccc([N+](=O)[O-])o2)cc1C	inactive
CCc1cc(C=NC2CCCCC2)c(O)s1	inactive
Cc1ccc(-n2[nH]c(=O)c(-c3ccccn3)c2C)cc1	inactive
O=C(Nc1ccc(Br)cc1)c1ccc2c(c1)OCO2	inactive
O=C(CSc1nc2ccccc2[nH]1)c1ccc2c(c1)OCO2	inactive
CCc1ccc(-c2cc(C(=O)Nn3cnnc3)c3ccccc3n2)cc1	inactive
CCc1ccccc1NC(=O)CN(C)C(=O)Cn1ncc(Cl)c(Cl)c1=O	inactive
CCOC(=O)c1[nH]cnc1N=Nc1c(O)ccc2ccccc12	inactive
O=C(N/N=C/c1ccc([N+](=O)[O-])o1)c1ccccc1-n1cccc1	inactive
O=[N+]([O-])c1ccc(/C=N/N=C/c2ccc([N+](=O)[O-])o2)o1	inactive
O=C(N/N=C/c1ccc([N+](=O)[O-])o1)c1sc2ccccc2c1Cl	inactive
O=C(Cn1ncc(Cl)c(Cl)c1=O)N1CCOCC1	inactive
O=[N+]([O-])c1ccc(/C=N/Nc2ccnc3cc(Cl)ccc23)o1	inactive
COc1cccc(NC(=O)Nc2cccc(C(=O)O)c2)c1	inactive
COc1cc(OC)cc(C(=O)Nc2ccc3c(c2)OCCO3)c1	inactive
C/C(=N/N=C(/C)c1cccs1)c1cccs1	inactive
O=C(Nc1nc(-c2ccccn2)cs1)c1ccccc1-n1cnnn1	inactive
COc1ccc(Br)cc1C(C[N+](=O)[O-])c1c(N)n(C)c(=O)n(C)c1=O (stereo not drawn)	inactive
O=C(CCC1CCCN(C(=O)c2cc3ccccc3o2)C1)NCc1ccc(F)c(F)c1 (stereo not drawn)	inactive
CCOC(=O)c1sc(NC(=O)Nc2ccc(Cl)cc2)nc1C	inactive
